The text below walks through data of PubChem BioAssay AID624352 (Sanford-Burnham Center for Chemical Genomics, 2012).

Among all 360,000 compounds or so, about 2,600 (0.72%) were called active. The sample as a whole holds a higher share of actives than the screen did. Unmarked numbers belong to inactive results.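 Rule for the calls: active = inhibition of the luminescence signal of 40% or more relative to plate controls, in a single-dose primary screen at 18.75 µM; inactive = the rest.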

A short description of this test: HIF-2a reporter inhibitors, primary screen, luminescence, 786-0 RCC cells (AID 624352). The note with it: 786-0 RCC cells HIF-2a reporter, luciferase luminescence, overnight; at 18.8 µM; stronger effect = higher value.
Turning to `Cc1[nH]c2ccc(S(N)(=O)=O)cc2c1C`, the inhibition is 11.6%.
For `C=CCOc1ccc(C(=O)Nc2ccccc2C(=O)N2CCCC2)cc1`, the inhibition is -0.109%.
Consider `Cc1c(C)c2cc3c4c(oc3c(C)c2oc1=O)CCCC4`, for which the inhibition was -31.5%.
Consider `Cc1ccc(-c2cnc(NC(=O)CCC(=O)N(C)Cc3ccccc3)n2C)cc1`, for which the inhibition is -43.9%.
As to `CCN(CC)CC(=O)Nc1sc2c(c1C(=O)c1ccccc1C)CCC2`, the inhibition was 31.1%.
Next, `CC(NC(=O)C(=O)NN=C1CCC(C(C)(C)C)CC1)c1ccccc1` (stereo unspecified): 13.2%; `CN1C(=O)c2ccc(NC(=O)C3CCCCC3)cc2C1=O`: -8.6%.
The same measure for `CCOC(=O)c1[nH]c(C)c(C(=O)OCC(=O)N2c3ccccc3CC2C)c1C` (stereo unspecified): 2.58%; for `Oc1ccc(CNc2ccccc2O)cc1`: -142%.
The same measure for `C=CCC[C@@H](Cc1ccc(F)cc1)C(=O)O[C@H](CNC(=O)[C@H](CC=C)CC(=O)N(CCO)Cc1ccccc1)c1ccccc1`: 12.7%; for `NC1=CC(=O)C(=O)c2cccnc21`: 54.7% (active).
As to `C=C(C)C(=O)O[C@H]1C/C(C)=C\C(=O)/C=C(\C)[C@H](O)[C@@H]2OC(=O)C(=C)[C@@H]21`, the inhibition was 92.8% (active).
On to `COc1ccc(/C=N/N=C/c2c[nH]c(=O)c(C#N)c2Nc2ccccc2)cc1`, for which the inhibition is 22.7%.
`O=S1(=O)CC(N2CCN(Cc3ccccc3F)CC2)CN1Cc1cn(Cc2cccc(C(F)(F)F)c2)nn1` (stereo unspecified): the inhibition was 1.15%.
The same measure for `COc1ccc(CCNC(=O)Nc2ccc3c(c2)c(=O)n(C)n3C)cc1OC`: 3.46%.
As for `CC(OC(=O)/C=C/c1ccccc1)C(=O)NC1CCCCC1C` (stereo unspecified), the inhibition was 8.8%.
The same measure for `O=C(CCCN1C(=O)C(c2ccccc2)Oc2cccnc21)Nc1ccccc1Br` (stereo unspecified): 12.9%; for `O=C(CC1SC(=Nc2ccccc2)N(Cc2ccccn2)C1=O)Nc1cccc(Cl)c1` (stereo unspecified): -84.7%; for `COC(=O)CCNc1ccc2c(c1)OCCO2`: 42% (active).
Turning to `CSc1ccccc1NC(=O)Cc1ccc(Br)cc1`, the inhibition is -11.3%.
Next, `C=CCSc1nnc(N2C(=O)C(O)=C(C(=O)c3ccco3)C2c2ccc(F)cc2)s1` (stereo unspecified): -55.2%.
Next, `CC(=O)NC1=NN(C(C)=O)C(C)(c2ccc(Cl)s2)S1` (stereo unspecified): 14.9%; `Cc1cc(C)c(NC(=O)c2oc3ccccc3c2COc2ccccc2)c(C)c1`: 1.23%; `COc1ccc(C(=O)/C=C/c2ccc(-c3ccccc3)cc2)cc1CSCC(=O)O`: 67.7% (active).
The same measure for `CC(=O)Nc1ccc(NC(=O)C(C)OC(=O)c2ccccc2C(=O)c2ccc(Cl)c([N+](=O)[O-])c2)cc1` (stereo unspecified): 19.2%; for `CCC(C)(C)c1ccc(Oc2ccc(NC(=O)COC(=O)C3=COCCO3)cc2)cc1`: 82.3% (active); for `CCOC(=O)c1nn(-c2ccccc2F)c2nc(Nc3ccccc3)cc(=O)n12`: 7.21%.
Consider `Cc1sc(NC(=S)NC(=O)c2cccs2)nc1-c1ccc(CC(C)C)cc1`, for which the inhibition is -5.06%.
The same measure for `Cn1c(=O)cc(SCC(=O)N2CCN(C(=O)c3ccco3)CC2)c2ccccc21`: -11.7%; for `CCCc1cc(-c2n[nH]c(=S)n2CC)c2ccccc2n1`: 25.6%; for `CCCCOC(=O)CNc1nnc(SCC(=O)OCC)[nH]c1=O`: 16.2%.
For the compound `CN(C(=O)Nc1ccc(Cl)cc1)n1cnc2ccccc2c1=O`, the inhibition was -36.5%.
The same measure for `CC(C)NC(=O)Nc1cccc2c1O[C@H](CN(C)S(=O)(=O)c1cccs1)[C@@H](C)CN([C@H](C)CO)C2=O`: 12.7%.
Turning to `CC(CC(=O)O)CC(=O)NNC(=O)c1cccc(Br)c1` (stereo unspecified), the inhibition was 15.7%.
Regarding `CCN(CC)CCCC(C)n1c2nc(=O)[nH]c(=O)c-2nc2cc(Cl)ccc21` (stereo unspecified), the inhibition is 70.8% (active).
Turning to `S=C(c1ccc(-c2ccccc2)o1)N1CCCCC1`, the inhibition is -291%.
Next, `Cc1ccc2[nH]c(C(=O)O)c(NC(=O)c3ccccc3[N+](=O)[O-])c2c1`: 13.4%; `Cc1c(CCC(=O)O)c(=O)oc2cc3occ(-c4ccccc4)c3cc12`: 63.2% (active).
The same measure for `C=CCN(C(=O)Cn1ncc2c1-c1cc(C)ccc1OC2)c1ccccc1`: 8.04%; for `O=C(CN1CCN(Cc2ccccc2)CC1)Nc1ccc(F)c(F)c1`: -1.13%; for `Cc1c[n+]([O-])ccc1[N+](=O)[O-]`: 3.58%.
Regarding `O=C(NNC(=S)NCCCN1CCOCC1)c1ccncc1`, the inhibition was 9.32%.
As to `Cc1cc(C(=O)COC(=O)CNC(=O)c2ccc(F)cc2)c(C)n1Cc1ccco1`, the inhibition was -47.3%.
With `CC(C)C(=O)NC(NC(=S)NC1CCS(=O)(=O)C1)C(Cl)(Cl)Cl` (stereo unspecified), the inhibition is -1.77%.
Next, `O=C(CCCN1C(=O)/C(=C\c2ccco2)SC1=S)Nc1cccc2ccccc12`: 56.3% (active); `CC(=O)Nc1ccc(CC#N)cc1`: 18.5%.
The same measure for `CC(NS(=O)(=O)c1ccccc1)c1n[nH]c(=S)n1-c1ccccc1` (stereo unspecified): 16.8%.
Regarding `CC1(C(=O)O)CCN1C(=O)/C=C/c1ccccc1` (stereo unspecified), the inhibition is 3.94%.
Next, `CCOC(=O)C1(Cc2ccccc2C)CCCN(C(=O)c2ccc(COC)o2)C1` (stereo unspecified): -190%; `Cc1ccc(CNC(=O)COC(=O)C2CCC2)cc1`: 2.35%.
Next, `O=C(CNC(=O)OCc1ccccc1)Oc1cc2oc(=O)cc(-c3ccccc3)c2cc1Cl`: -13.9%.
Next, `CCCOc1ccc(C(=O)C(CCC(CNCC)C(=O)c2ccc(OCCC)cc2)CNCC)cc1` (stereo unspecified): 98.1% (active); `O=C(Oc1ccc(-c2nc(-c3ccccn3)no2)cc1)c1ccccc1`: 42.3% (active); `CN(C)CCn1c2c(c(SCC(=O)Nc3ccccc3C(F)(F)F)nc1=O)CCCC2`: 11.7%.
Consider `Cc1[nH]c2ccccc2c1C(=O)c1cc([C@H](NC(=O)OC(C)(C)C)C(C)C)sc1N`, for which the inhibition is 2.29%.
As to `Cc1ccc(C)c(NC(=O)CN(C)C(=O)c2ccc3ncsc3c2)c1`, the inhibition is 5.94%.

As usually defined, the inhibition is the relative decrease from the control value, in per cent.
